Inconclusive results are not listed. A call without a number means that no potency is given here. Calls of active or inactive are those of the source. The call rests on the fitted dose curve; in most records, active means well fitted inhibition curve with a large enough effect; inconclusive means small, poorly fitted or top-dose-only effect; inactive means flat fitted curve, though single readings scatter.
Biological target: Tyrosine-protein phosphatase non-receptor type substrate 1 (Homo sapiens) + Leukocyte surface antigen CD47 (Homo sapiens) (UniProt P78324+Q08722)
Assay: CD47-SIRPalpha protein protein interaction - Alpha assay qHTS validation (AID 1347059);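 further: bead proximity luminescence from CD47 binding SIRPalpha after compound preincubation with SIRPalpha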
Conditions: AlphaScreen CD47-His/biotin-SIRPalpha binding, LOPAC; series mostly up to 38.3 µM
Source text: SIRPalpha is a myeloid cell expressed immunomodulatory receptor that binds the tumor expressed immune checkpoint CD47. Therapeutic disruption of this interaction leads to immune-mediated tumor rejection. This assay was used to quantitate CD47-SIRPalpha binding biochemically and evaluate chemical libraries for novel CD47-SIRPalpha inhibitors. To recapitulate the biological interaction of CD47 and SIRPalpha, we designed expression constructs to produce their recombinant, soluble, extracellular interaction domains. CD47 was produced with an N-terminal 6His tag. SIRPalpha was produced with an N-terminal Avi-Tag for site-specific biotin incorporation. The CD47-SIRPalpha interaction was measured by AlphaScreen using affinity tag linked reagents (Ni-NTA acceptor bead and streptavidin donor bead). SIRPalpha without biotin incorporation was used as a positive control inhibitor.
PROTOCOL TABLE (as described by Miller, T. et al. 2019)
SEQUENCE No. (e.g., 1, 2, 3, etc.); […] (e.g., Cells, Incubation, Reagent, etc.); VALUE and DESCRIPTION.
1a. Reagent. 2 uL SIRPalpha-biotin (25 nM) added to respective wells in Assay buffer; white/solid bottom high base, med bind 1536-well plates (Greiner 789075)
1b. Reagent. 2 uL Assay buffer negative control for background fluorescence
2. Reagent. 23 nL library compounds (7-pt, 1:4 intraplate titration series) or DMSO control transferred by Pin Tool
3. Centrifuge. Centrifuge plate for 30 s at 1000 RPM
4. Incubation.#Incubate reagents at room temperature for 30 min, protected from light
5. Reagent. 2 uL CD47-His (12.5 nM) in Assay buffer
6. Centrifuge. Centrifuge plate for 30 s at 1000 RPM
7. Incubation.#Incubate reagents at room temperature for 30 min, protected from light
8. Reagent. 1 uL Ni-NTA beads (10 ug/mL) added to respective wells
9. Reagent. 1 uL SAV beads (10 ug/mL) added to respective wells
10. Centrifuge. Centrifuge plate for 30 s at 1000 RPM
11. Incubation. Incubate reagents at room temperature for 30 min, protected from light
12. Detector. Measure AlphaScree n on EnVision (1536A1 aperture)
Where possible, perform Donor bead dilution and addition away from direct sunlight or with bright overhead lights turned off (<100 lux, similar to hallway lighting). Lighting should still be bright enough to allow accurate pipetting.
1. Assay buffer composition.#Phosphate buffered saline (PBS; 10 mM Phosphate, 137 mM NaCl, and 2.7 mM KCl; pH 7.4), 0.05% IGEPAL CA-630
2. 23nL of […] library compounds (7 plates) or DMSO vehicle control transferred to 9 Greiner white/solid bottom high base, TC plates in 7 interplate 1:5 titrations (see Yasgar, A. et al. 2008) with Pintool. Two of the 9 plates are DMSO-only in compound field at beginning and end of compound library-treated plates.
12. Aperture = 1536 plate HTS AlphaScreen; plate-detector distance = 0; Total measurement time = 240; Ex. time = 80 ms (33%); Afterglow CT1 corr. factor = 0; Glow CT2 corr. factor = 0; Bleach CT3 corr. factor = 0; Ref. signal= 417733; Ref. AD gain = 2

Sequence of Tyrosine-protein phosphatase non-receptor type substrate 1 (Homo sapiens) + Leukocyte surface antigen CD47 (Homo sapiens) (P78324 whole entry, looked up): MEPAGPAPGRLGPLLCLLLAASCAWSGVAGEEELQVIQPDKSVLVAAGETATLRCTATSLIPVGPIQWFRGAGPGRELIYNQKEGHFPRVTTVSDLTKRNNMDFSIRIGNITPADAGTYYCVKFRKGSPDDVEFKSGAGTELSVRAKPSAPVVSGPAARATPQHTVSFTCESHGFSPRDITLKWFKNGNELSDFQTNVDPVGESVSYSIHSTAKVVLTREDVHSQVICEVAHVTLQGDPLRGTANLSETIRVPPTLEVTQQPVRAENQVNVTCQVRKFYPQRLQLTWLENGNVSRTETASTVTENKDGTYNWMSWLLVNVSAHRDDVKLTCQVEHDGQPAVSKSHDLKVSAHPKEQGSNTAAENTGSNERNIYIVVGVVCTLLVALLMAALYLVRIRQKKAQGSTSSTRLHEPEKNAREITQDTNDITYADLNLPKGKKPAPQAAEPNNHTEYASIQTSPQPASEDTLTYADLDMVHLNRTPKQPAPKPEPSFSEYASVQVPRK
Sequence of Tyrosine-protein phosphatase non-receptor type substrate 1 (Homo sapiens) + Leukocyte surface antigen CD47 (Homo sapiens) (Q08722 whole entry, looked up): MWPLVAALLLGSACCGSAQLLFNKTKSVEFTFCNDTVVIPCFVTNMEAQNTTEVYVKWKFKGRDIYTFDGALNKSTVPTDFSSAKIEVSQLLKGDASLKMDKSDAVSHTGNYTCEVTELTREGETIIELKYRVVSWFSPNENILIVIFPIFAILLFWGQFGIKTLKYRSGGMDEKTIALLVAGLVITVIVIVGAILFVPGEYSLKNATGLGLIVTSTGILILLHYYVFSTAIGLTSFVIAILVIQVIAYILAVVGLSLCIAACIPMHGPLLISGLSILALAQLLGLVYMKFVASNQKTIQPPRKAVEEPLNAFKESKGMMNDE

Row | Compound | Potency
1 | Cc1cc(NC2CCCCC2)nc(-n2nc(C)cc2C)n1 | inactive
2 | COC(=O)c1c(C)[nH]c(C)c1C(=O)c1ccccc1Cc1ccccc1 | inactive
3 | Clc1ccc(N2CCN(Cc3c[nH]c4ncccc34)CC2)cc1 | inactive
4 | CC(C)NC[C@@H](O)c1ccc(O)c(O)c1 | inactive
5 | COc1cccc(OC)c1OCCNCC1COc2ccccc2O1 (stereo not given) | inactive
6 | O=C(O)c1cc(=O)c2c(Cl)cc(Cl)cc2[nH]1 | inactive
7 | CCN(CC)c1ncnc2c1ncn2[C@@H]1O[C@H](COP(=O)(O)OP(=O)(O)C(Br)(Br)P(=O)(O)O)[C@@H](O)[C@H]1O | inactive
8 | Nc1nc(Cl)nc2c1ncn2[C@@H]1O[C@H](CO)[C@@H](O)[C@H]1O | inactive
9 | CNC(=O)[C@H]1O[C@@H](n2cnc3c(NCc4ccc(N)cc4)ncnc32)[C@H](O)[C@@H]1O | inactive
10 | O=C1NC(=O)/C(=C/c2ccc(-c3ccc(F)cc3O)o2)S1 | inactive
11 | Fc1ccc2[nH]c(CN3CCN(c4ccccn4)CC3)cc2c1 | inactive
12 | NC(CCCP(=O)(O)O)C(=O)O (stereo not given) | inactive
13 | CC1OC1P(=O)(O)O (stereo not given) | inactive
14 | COc1cc2c(CCNC(C)=O)c[nH]c2cc1Cl | inactive
15 | S=c1[nH]c(-c2ccccc2)cn1-c1ccccc1 | inactive
16 | CC(C)Cc1ccc([C@H](C)C(=O)O)cc1 | inactive
17 | O=C(CCSCc1ccco1)NNC(=O)N1Cc2ccccc2Oc2ccc(Cl)cc21 | inactive
18 | O=P(O)(O)C(Cl)(Cl)P(=O)(O)O | inactive
19 | CN=c1nc(-c2ccccc2)n(-c2ccccc2)s1 | inactive
20 | NCC1OC(O[C@H]2[C@H](O)[C@@H](OC3C(O)C(N)CC(N)C3OC3OC(CO)C(O)C(O)C3N)O[C@@H]2CO)C(N)C(O)C1O (stereo not given in full) | inactive

Row | Compound | Potency
21 | O=C(Nc1ccc2c(c1)CCN(Cc1ncn[nH]1)C2)c1ccccc1-c1ccc(C(F)(F)F)cc1 | inactive
22 | COCCOc1cc2nc[nH]c(=O)c2cc1OCCOC | inactive
23 | CC(=O)N[C@H](C(=O)O)C(C)(C)SN=O | inactive
24 | O=C(O)CC1CCCc2ccccc2C1O (stereo not given) | inactive
25 | Nc1ccn([C@H]2O[C@H](CO)[C@@H](O)C2(F)F)c(=O)n1 | inactive
26 | COc1cc(SC)ccc1C(=O)N1CCC(Cc2ccccc2)CC1 | inactive
27 | NC(N)=NC(=O)c1nc(Cl)c(N2CCCCCC2)nc1N | inactive
28 | Nc1ncnc2c1ncn2[C@@H]1O[C@H](COP(=O)(O)CP(=O)(O)OP(=O)(O)O)[C@@H](O)[C@H]1O | inactive
29 | COC1=C(OC)C(=O)c2ccccc2C1=O | inactive
30 | Nc1nc(OCC2CCCCC2)c2[nH]cnc2n1 | inactive
31 | CC[C@H]1OC(=O)[C@H](C)[C@@H](O[C@H]2C[C@@](C)(OC)[C@@H](O)[C@H](C)O2)[C@H](C)[C@@H](O[C@@H]2O[C@H](C)C[C@H](NC)[C@H]2O)[C@](C)(O)C[C@@H](C)CN(C)[C@H](C)[C@@H](O)[C@]1(C)O | inactive
32 | O=C(/C=C/c1ccc(O)c(O)c1)OCCc1ccccc1 | inactive
33 | O=C1NC(O)=NC1(c1ccccc1)c1ccccc1 | inactive
34 | O=[N+]([O-])c1ccc2c(c1)S(=O)(=O)C=C2 | inactive
35 | O=C(Nc1ccc2[nH]ncc2c1)C1CCC1 | inactive
36 | Oc1ccc(C2CNCc3sccc32)cc1O (stereo not given) | inactive
37 | C[N+]1(C)CCC(OC(=O)C(c2ccccc2)c2ccccc2)CC1 | inactive
38 | CCOC(=O)N1CCN(/[N+]([O-])=N/Oc2ccc([N+](=O)[O-])cc2[N+](=O)[O-])CC1 | inactive
39 | COc1ccc(-c2cc(=O)c3c(O)c(OC)c(OC)cc3o2)cc1O | inactive
40 | Cc1cc2c(cc1Cl)N(C(=O)Nc1ccc(Oc3cccnc3C)nc1)CC2 | inactive

— PubChem BioAssay (NCATS)
